What was measured:
Assay in all cases: log2 ratio of Biotin-Ahx-Ub-VS probe labelling (fragment/DMSO); higher = less target engagement (more negative = stronger competition), active = hit call of the paper (q ≤ 0.05, log2 ratio ≤ -1)
Details in all cases: compound concentration: 200 uM; treatment time: 3 h
[1] = molecular target: T1, OTUD6B (UniProt Q8N6M0)
T1 sequence (whole entry): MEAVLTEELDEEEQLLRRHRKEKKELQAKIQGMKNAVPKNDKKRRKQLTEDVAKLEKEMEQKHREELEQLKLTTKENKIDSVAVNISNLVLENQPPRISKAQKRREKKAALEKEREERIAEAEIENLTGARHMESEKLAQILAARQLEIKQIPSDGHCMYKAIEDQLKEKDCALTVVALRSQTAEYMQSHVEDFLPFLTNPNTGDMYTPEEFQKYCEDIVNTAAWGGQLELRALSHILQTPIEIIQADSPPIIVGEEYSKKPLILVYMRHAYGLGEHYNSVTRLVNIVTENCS
In short: (§1)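 HEK293T lysate, 495 µg per sample in Tris/CHAPS/IGEPAL buffer with protease inhibitors, was treated in triplicate with fragment at 200 µM or vehicle for 3 h and then with Biotin-Ahx-Ub-VS at 0.5 µM final for 1 h. Labelled DUBs were NeutrAvidin-enriched, digested with LysC and trypsin, and run by diaPASEF LC-MS/MS. Spectronaut label-free quantities were global-median-normalised, and values are average log2 fragment/vehicle ratios by unpaired t-test on proteins with ≥2 unique peptides.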

[2] = molecular target: T2, OTUD7B (UniProt Q6GQQ9)
T2 sequence (whole entry): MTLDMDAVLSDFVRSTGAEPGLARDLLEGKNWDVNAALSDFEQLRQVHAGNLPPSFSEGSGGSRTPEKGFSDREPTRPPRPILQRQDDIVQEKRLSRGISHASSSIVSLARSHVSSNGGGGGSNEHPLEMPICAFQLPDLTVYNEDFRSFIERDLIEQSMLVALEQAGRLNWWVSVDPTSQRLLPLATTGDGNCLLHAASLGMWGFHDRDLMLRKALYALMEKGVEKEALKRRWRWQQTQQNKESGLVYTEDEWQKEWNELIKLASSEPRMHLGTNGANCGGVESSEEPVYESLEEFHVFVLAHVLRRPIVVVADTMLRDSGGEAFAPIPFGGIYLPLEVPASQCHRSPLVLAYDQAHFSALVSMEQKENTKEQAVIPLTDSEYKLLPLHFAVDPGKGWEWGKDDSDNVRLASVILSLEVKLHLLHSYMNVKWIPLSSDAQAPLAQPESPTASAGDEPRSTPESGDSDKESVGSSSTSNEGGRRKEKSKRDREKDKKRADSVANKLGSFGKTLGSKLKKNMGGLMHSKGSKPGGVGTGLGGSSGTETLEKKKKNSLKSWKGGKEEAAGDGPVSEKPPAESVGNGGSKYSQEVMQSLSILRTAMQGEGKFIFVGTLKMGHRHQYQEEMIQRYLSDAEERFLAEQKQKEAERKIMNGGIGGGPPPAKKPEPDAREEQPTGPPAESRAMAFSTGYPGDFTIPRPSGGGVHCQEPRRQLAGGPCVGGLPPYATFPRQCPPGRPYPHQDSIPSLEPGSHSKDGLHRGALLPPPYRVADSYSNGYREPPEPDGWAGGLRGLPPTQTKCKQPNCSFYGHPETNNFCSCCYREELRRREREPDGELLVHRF
In short: as §1

[3] = molecular target: PRPF8 (UniProt Q6P2Q9)
In short: as §1

[4] = molecular target: T3, PSMD7 (UniProt P51665)
T3 sequence (whole entry): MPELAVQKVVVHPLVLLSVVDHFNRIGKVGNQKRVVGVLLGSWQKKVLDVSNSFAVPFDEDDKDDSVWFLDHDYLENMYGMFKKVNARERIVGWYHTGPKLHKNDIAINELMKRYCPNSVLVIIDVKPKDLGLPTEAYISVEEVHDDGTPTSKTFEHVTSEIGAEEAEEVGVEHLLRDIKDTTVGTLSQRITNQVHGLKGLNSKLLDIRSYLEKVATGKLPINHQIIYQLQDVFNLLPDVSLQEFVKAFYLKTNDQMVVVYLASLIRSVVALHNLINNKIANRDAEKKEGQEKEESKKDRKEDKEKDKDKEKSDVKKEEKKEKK
In short: as §1

[5] = molecular target: UCHL1 (UniProt P09936)
In short: as §1

[6] = molecular target: T4, UCHL3 (UniProt P15374)
T4 sequence (whole entry): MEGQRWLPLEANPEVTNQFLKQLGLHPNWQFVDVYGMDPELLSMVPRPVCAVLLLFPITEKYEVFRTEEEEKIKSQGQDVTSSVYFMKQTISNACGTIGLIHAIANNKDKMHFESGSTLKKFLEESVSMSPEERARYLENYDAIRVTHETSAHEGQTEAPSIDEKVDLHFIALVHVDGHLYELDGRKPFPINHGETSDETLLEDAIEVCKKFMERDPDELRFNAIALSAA
In short: as §1

[7] = molecular target: T5, UCHL5 (UniProt Q9Y5K5)
T5 sequence (whole entry): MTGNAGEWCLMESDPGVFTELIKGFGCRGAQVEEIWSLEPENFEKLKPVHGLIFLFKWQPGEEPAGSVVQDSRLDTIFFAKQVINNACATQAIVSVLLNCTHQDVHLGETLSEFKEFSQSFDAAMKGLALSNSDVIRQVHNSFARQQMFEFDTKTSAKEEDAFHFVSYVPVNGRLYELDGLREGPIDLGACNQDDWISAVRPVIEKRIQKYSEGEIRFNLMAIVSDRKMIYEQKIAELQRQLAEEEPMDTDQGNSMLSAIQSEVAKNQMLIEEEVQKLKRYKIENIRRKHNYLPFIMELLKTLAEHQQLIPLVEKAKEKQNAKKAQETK
In short: as §1

[8] = molecular target: USP10 (UniProt Q14694)
In short: as §1

[9] = molecular target: T6, USP15 (UniProt Q9Y4E8)
T6 sequence (whole entry): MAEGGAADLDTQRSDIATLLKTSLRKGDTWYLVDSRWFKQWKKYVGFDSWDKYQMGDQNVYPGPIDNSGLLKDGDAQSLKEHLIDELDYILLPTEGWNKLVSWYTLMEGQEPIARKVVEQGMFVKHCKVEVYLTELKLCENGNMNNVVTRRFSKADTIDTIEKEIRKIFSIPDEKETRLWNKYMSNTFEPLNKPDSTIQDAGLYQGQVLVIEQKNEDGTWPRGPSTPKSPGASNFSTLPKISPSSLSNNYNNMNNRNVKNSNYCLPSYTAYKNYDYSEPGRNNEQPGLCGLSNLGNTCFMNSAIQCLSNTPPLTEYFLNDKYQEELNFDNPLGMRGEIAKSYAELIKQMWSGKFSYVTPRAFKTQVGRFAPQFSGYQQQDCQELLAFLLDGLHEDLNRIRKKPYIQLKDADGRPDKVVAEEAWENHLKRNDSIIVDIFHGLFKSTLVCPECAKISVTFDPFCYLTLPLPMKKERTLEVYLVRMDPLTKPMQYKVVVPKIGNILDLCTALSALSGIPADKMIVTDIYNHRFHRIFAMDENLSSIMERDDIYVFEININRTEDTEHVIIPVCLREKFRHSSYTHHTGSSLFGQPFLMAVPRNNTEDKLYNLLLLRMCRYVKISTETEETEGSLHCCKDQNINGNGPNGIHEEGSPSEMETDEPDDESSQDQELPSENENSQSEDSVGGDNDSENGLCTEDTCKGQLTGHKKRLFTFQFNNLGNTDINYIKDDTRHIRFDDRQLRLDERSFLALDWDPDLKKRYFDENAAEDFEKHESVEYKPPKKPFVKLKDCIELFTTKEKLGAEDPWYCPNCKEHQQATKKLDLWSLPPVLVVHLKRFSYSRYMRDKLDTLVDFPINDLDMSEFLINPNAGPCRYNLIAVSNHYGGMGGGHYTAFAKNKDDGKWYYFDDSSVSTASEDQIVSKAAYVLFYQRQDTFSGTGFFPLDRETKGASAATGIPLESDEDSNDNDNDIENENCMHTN
In short: as §1

[10] = molecular target: USP16 (UniProt Q9Y5T5)
In short: as §1

Measured: log2 ratio of Biotin-Ahx-Ub-VS probe labelling

Sequence of USP16 (Q9Y5T5 whole entry, looked up): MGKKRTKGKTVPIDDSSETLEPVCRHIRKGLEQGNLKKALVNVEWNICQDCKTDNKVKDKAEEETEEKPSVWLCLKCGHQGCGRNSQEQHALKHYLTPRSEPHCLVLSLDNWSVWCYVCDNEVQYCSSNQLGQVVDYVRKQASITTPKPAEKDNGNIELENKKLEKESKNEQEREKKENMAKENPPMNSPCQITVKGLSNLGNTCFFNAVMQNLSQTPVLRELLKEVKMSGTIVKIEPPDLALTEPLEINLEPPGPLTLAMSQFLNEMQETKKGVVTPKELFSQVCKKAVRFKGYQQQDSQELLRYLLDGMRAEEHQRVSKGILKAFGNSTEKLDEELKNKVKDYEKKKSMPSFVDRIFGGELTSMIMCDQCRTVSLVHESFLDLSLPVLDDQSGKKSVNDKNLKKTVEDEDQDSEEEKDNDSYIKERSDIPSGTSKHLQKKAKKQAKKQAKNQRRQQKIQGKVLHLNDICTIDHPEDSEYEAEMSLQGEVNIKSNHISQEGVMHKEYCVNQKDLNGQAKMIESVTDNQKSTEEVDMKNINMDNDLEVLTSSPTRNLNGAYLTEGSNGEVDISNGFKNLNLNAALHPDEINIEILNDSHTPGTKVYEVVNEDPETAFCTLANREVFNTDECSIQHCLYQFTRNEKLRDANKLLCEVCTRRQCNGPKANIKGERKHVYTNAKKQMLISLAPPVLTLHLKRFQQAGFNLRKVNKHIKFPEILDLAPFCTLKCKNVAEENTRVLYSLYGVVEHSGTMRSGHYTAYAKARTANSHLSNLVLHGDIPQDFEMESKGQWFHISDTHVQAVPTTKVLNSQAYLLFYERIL
Sequence of USP10 (Q14694 whole entry): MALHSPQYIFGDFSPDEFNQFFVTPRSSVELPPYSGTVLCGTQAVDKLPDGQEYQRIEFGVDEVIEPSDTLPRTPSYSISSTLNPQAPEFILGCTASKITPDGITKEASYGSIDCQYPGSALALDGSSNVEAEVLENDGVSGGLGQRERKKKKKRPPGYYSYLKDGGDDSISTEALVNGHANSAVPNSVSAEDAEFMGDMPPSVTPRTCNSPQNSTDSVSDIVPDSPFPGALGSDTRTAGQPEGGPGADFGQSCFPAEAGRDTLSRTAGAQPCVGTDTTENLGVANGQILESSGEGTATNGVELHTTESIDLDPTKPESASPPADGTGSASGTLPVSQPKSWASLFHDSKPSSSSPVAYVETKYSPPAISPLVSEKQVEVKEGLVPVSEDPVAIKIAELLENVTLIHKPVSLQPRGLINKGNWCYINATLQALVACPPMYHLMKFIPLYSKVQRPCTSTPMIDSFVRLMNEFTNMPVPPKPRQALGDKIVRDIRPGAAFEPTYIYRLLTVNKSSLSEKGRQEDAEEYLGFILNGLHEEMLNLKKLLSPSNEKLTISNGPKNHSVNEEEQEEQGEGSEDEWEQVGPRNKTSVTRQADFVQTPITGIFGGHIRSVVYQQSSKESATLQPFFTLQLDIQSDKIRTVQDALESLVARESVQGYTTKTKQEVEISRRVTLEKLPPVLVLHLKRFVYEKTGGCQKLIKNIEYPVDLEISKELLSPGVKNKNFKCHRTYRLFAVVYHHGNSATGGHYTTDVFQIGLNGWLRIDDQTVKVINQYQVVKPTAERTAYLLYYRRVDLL
Sequence of UCHL1 (P09936 whole entry, looked up): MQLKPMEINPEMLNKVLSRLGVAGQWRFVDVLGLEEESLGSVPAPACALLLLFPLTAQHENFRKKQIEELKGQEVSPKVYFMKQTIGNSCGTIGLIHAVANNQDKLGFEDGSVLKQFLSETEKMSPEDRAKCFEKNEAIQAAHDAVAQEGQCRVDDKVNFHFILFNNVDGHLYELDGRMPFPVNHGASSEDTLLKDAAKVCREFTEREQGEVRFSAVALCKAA

C#Cc1cccc(NC(=O)CCl)c1
inactive: [1] -0.196 | [3] 0.296 | [4] -0.0915 | [7] -0.324 | [8] -0.0542 | [9] -0.414 | [10] -0.23
active: [2] -1.43 | [5] -1.61 | [6] -1.39
